In PubChem BioAssay (Tox21):
Inconclusive results are not listed. The source made the active and inactive calls. Unless noted, calls come from the whole dose curve; as a rule, active = well fitted curve in the direction sought with a large enough effect in the repeat runs; inconclusive = weak or mixed curves; inactive = no such curve, though single readings can be large; an effect the other way counts as inactive or inconclusive.

Assays:
[1] = target: Retinoic acid receptor RXR-alpha (Homo sapiens) (UniProt P19793); experiment: qHTS assay to identify small molecule agonists of the RXR signaling pathway (AID 1159527; calls by dose curve; note: nearly all actives have a fitted effect of over 35% in size)
Method in brief: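 qHTS of the Tox21 10K library in GeneBLAzer RXR-alpha HEK 293T cells carrying a beta-lactamase reporter […]; 16 hr treatment, 9-cis retinoic acid as agonist control, FRET read-out.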

[2] = qHTS assay to identify small molecule agonists of the RXR signaling pathway - cell viability counter screen (AID 1159529); note: series mostly up to about 77 µM; nearly all actives have a fitted effect of over 50% in size
Method in brief: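 Cell viability is measured by CellTiter-Glo luminescence, 30 min at room temperature, in wells already read for beta-lactamase. Engineered HEK 293T cells (RXR-alpha-UAS-bla) are dosed 16 hr at 37 C. Tetraoctyl ammonium bromide serves as positive control.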

[3] = qHTS assay to identify small molecule antagonists of the retinoid acid receptor (RAR) signaling pathway - cell viability counter screen (AID 1159551); note: nearly all actives have a fitted effect of over 35% in size
Method in brief: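 C3RL4 cells were seeded overnight at 37 C, then treated with compounds plus 1 uM (final) retinol for 6 h at 37 C. Viability was read as ATP by CellTiter-Glo luminescence after 30 min at room temperature.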

[4] = qHTS assay to identify small molecule antagonists of the retinoic acid receptor (RAR) signaling pathway (AID 1159552; note: nearly all actives have a fitted effect of over 50% in size)
Method in brief: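 Quantitative HTS in C3RL4 RARE-luciferase reporter cells. Compounds were added with 1 uM (final) retinol; luminescence was read after 6 hr.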

[5] = qHTS assay to identify small molecule agonists of the retinoic acid receptor (RAR) signaling pathway (AID 1159553)
Method in brief: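 C3RL4 cells carrying a RARE luciferase reporter were plated overnight at 37 C, then exposed to compounds in DMSO for 6 hr at 37 C and 5% CO2. Luminescence was read 30 min after luciferase reagent addition at room temperature.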

[6] = qHTS assay to identify small molecule antagonists of the estrogen related receptor (ERR) signaling pathway - cell viability counter screen (AID 1224818);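 note: series mostly up to about 46 µM; viability measured after 17.5 h of compound exposure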
Method in brief: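 ERR reporter cells plated 6 h at 37 C/5% CO2, then compounds in DMSO pin-transferred and incubated 17.5 h at 37 C. Viability read as CellTiter-Fluor fluorescence after 30 min at 37 C.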

[7] = qHTS assay to identify small molecule antagonists of the estrogen related receptor (ERR) signaling pathway (AID 1224819;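 note: luminescence from an ERR-driven luciferase reporter measured with One-Glo reagent; series mostly up to about 46 µM; nearly all actives have a fitted effect of over 50% in size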)
Method in brief: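 ERR reporter cells were plated at 2,000 cells/well and left 6 h at 37 C/5% CO2 before pin-tool transfer of compounds in DMSO. After 18 h at 37 C, One-Glo was added and luminescence was read 30 min later at room temperature.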

[8] = qHTS assay to identify small molecule agonists of the estrogen related receptor (ERR) signaling pathway (AID 1224820)
Method in brief: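 ERR reporter cells (NTP line) plated 2,000/well, incubated 6 h at 37 C/5% CO2, then pinned with compounds in DMSO and held 18 h at 37 C. One-Glo added; luminescence read after 30 min at room temperature.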

[9] = tested on: estrogen-related receptor alpha (ERRalpha) with PGC-1alpha coactivator, human; experiment: qHTS assay to identify small molecule antagonists of the estrogen related receptor signaling pathway with the pleiotropic PPARgamma coactivator (PGC) (AID 1224821; calls by dose curve;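 note: series mostly up to about 46 µM; lower luminescence signal means antagonism of PGC/ERR signalling; nearly all actives have a fitted effect of over 50% in size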)
Method in brief: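 Cells engineered for PGC/ERR signalling (line from NTP) were plated 6 h at 37 C/5% CO2, then exposed to DMSO-dissolved compound for 18 h at 37 C. Luciferase activity was read by One-Glo luminescence after 30 min at room temperature.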

[10] = qHTS assay to identify small molecule antagonists of the estrogen related receptor signaling pathway with the pleiotropic PPARgamma coactivator (PGC) cell viability counter screen (AID 1224822; note: series mostly up to about 46 µM)
Method in brief: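 PGC/ERR cells were seeded at 2,000 cells/well, rested 6 h at 37 C/5% CO2, then given compounds in DMSO by pin tool and incubated 17.5 h at 37 C. Viability came from CellTiter-Fluor fluorescence after 30 min.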

[11] = qHTS assay to identify small molecule agonists of the estrogen related receptor signaling pathway with the pleiotropic PPARgamma coactivator (PGC) (AID 1224823)
Method in brief: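 PGC/ERR reporter cells were seeded, rested 6 h at 37 C/5% CO2, then exposed to compounds in DMSO by pin transfer for 18 h at 37 C. Luciferase activity was read as luminescence after One-Glo reagent and 30 min at room temperature.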

[12] = qHTS assay to identify small molecule antagonists of the estrogen related receptor (ERR) signaling pathway from Tox21 library - cell viability counter screen (AID 1224834); note: nearly all actives have a fitted effect of over 30% in size
Method in brief: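 ERR reporter cells were plated 6 h before compound addition, then exposed to test compounds in DMSO for 17.5 h at 37 C. Viability was read as CellTiter-Fluor fluorescence after a 30-minute incubation at 37 C.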

[13] = target: Luciferin 4-monooxygenase (Photinus pyralis) (UniProt P08659); experiment: qHTS assay to identify small molecule inhibitors of firefly luciferase (AID 1224835); note: series mostly up to about 120 µM; nearly all actives have a fitted effect of over 25% in size
Method in brief: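 Quantitative HTS format; KM concentrations of both substrates. Purified P. pyralis FLuc activity quantified from luminescence images.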

[14] = qHTS assay to identify small molecule agonists of the constitutive androstane receptor (CAR) signaling pathway - cell viability counter screen (AID 1224836); note: series mostly up to about 92 µM; nearly all actives have a fitted effect of over 45% in size
Method in brief: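 Counter screen multiplexed with the CAR reporter readout: HepG2 cells co-transfected with hCAR and the CYP2B6-2.2kb construct receive a 15-concentration compound series and 0.75 uM PK11195 (final), then CellTiter-Fluor fluorescence is read after 23 h.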

[15] = qHTS assay to identify small molecule antagonists of the constitutive androstane receptor (CAR) signaling pathway - cell viability counter screen (AID 1224837); note: series mostly up to about 92 µM; nearly all actives have a fitted effect of over 45% in size
Method in brief: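 HepG2 cells stably expressing hCAR and a CYP2B6-2.2kb reporter were plated and pre-incubated 4 hr at 37 C/5% CO2, then given compounds at 15 concentrations plus 50 nM CITCO (final). After 23 hr, viability was read by CellTiter-Fluor fluorescence.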

[16] = target: Nuclear receptor subfamily 1 group I member 3 (Homo sapiens) (UniProt Q14994); experiment: qHTS assay to identify small molecule antagonists of the constitutive androstane receptor (CAR) signaling pathway (AID 1224838); note: nearly all actives have a fitted effect of over 40% in size
Method in brief: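 HepG2 cells stably co-transfected with hCAR and a CYP2B6-2.2kb luciferase reporter were seeded 4 h before compound addition at 15 concentrations. Cells were stimulated with 50 nM CITCO (final) for 24 h at 37 C; luciferase luminescence was then read.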

[17] = qHTS assay to identify small molecule antagonists of the estrogen related receptor signaling pathway with the pleiotropic PPARgamma coactivator (PGC) from Tox21 10K library (AID 1224841; call rule not given here)
Method in brief: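 PGC/ERR reporter cells were seeded at 2,000 cells/well and held 6 hours at 37 C/5% CO2 before pin-tool addition of compounds in DMSO. After 18 hours at 37 C, One-Glo was added and luminescence read after 30 minutes at room temperature.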

[18] = qHTS assay to identify small molecule agonists of the estrogen related receptor signaling pathway with the pleiotropic PPARgamma coactivator (PGC) from Tox21 10K library (AID 1224842); note: nearly all actives have a fitted effect of over 15% in size
Method in brief: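 PGC/ERR reporter cells (NTP line) were seeded 2,000 per well, rested 6 h at 37 C/5% CO2, then pin-dosed with compounds in DMSO for 18 h at 37 C; luciferase read by One-Glo luminescence after 30 min at room temperature.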

[19] = target: Nuclear receptor subfamily 1 group I member 3 (Homo sapiens) (UniProt Q14994); experiment: qHTS assay to identify small molecule agonists of the constitutive androstane receptor (CAR) signaling pathway (AID 1224839); note: series mostly up to about 92 µM; nearly all actives have a fitted effect of over 15% in size
Method in brief: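 A 15-concentration quantitative screen uses HepG2 cells co-transfected stably with human CAR and CYP2B6-2.2kb reporter. Treatment lasts 24 h with 0.75 uM PK11195 final present; ONE-Glo luminescence is the signal.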

[20] = qHTS assay to identify small molecule antagonists of the estrogen related receptor signaling pathway with the pleiotropic PPARgamma coactivator (PGC) from Tox21 10K library - cell viability counter screen (AID 1224840; active = well fitted cell-killing curve with a large enough effect in the repeat runs, not every such curve was filed as active; note: nearly all actives have a fitted effect of over 40% in size)
Method in brief: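 PGC/ERR cells were seeded at 2,000 cells/well and left 6 hours at 37 C/5% CO2 before pin-tool addition of compounds in DMSO. After 17.5 hours at 37 C, CellTiter-Fluor was added and fluorescence read 30 minutes later.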

Measured: Potency

Sequence of Nuclear receptor subfamily 1 group I member 3 (Homo sapiens) (Q14994 whole entry, looked up): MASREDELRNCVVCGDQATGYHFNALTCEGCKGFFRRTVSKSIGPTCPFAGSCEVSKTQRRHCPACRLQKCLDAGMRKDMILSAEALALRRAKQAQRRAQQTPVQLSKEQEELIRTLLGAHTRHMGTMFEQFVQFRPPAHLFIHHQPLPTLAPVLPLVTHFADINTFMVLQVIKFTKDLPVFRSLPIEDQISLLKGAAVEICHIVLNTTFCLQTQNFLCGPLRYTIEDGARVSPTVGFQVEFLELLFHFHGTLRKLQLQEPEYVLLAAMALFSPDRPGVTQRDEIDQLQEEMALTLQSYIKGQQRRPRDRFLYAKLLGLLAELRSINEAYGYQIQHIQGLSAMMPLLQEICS
Sequence of Luciferin 4-monooxygenase (Photinus pyralis) (P08659 whole entry, looked up): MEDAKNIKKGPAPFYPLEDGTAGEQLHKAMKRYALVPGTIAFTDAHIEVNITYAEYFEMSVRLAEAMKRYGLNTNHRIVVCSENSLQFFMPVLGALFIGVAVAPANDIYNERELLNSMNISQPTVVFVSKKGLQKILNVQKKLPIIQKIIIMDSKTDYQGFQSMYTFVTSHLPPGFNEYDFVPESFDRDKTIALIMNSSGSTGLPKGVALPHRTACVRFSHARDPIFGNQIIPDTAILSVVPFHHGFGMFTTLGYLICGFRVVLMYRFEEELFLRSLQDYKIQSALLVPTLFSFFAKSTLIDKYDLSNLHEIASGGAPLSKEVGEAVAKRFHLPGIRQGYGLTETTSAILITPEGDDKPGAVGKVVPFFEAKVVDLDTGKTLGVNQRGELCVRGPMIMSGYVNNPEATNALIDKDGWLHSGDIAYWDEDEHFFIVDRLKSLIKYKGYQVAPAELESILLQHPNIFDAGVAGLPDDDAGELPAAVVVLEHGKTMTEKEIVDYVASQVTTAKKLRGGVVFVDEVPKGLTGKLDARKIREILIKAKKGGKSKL
Sequence of Retinoic acid receptor RXR-alpha (Homo sapiens) (P19793 whole entry, looked up): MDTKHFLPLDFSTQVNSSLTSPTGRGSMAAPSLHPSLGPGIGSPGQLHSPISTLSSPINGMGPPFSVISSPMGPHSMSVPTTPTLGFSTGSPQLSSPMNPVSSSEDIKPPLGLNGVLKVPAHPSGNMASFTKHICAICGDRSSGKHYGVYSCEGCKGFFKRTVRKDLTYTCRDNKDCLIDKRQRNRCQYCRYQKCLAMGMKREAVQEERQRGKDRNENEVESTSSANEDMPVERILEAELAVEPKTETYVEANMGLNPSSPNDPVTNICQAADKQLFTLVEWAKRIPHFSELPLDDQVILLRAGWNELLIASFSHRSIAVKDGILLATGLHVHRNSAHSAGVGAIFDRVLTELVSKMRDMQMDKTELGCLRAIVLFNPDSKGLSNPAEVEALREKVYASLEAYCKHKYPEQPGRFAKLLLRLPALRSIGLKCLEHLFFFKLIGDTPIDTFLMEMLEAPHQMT

Cc1cccc(C)c1NC(=O)C(C)N (stereo not given)
inactive: [1] | [2] | [3] | [4] | [5] | [6] | [7] | [8] | [9] | [10] | [11] | [12] | [13] | [14] | [15] | [16] | [17] | [18]

Cc1ccc(=O)n(-c2ccccc2)c1
inactive: [1] | [2] | [3] | [4] | [5] | [6] | [7] | [8] | [9] | [10] | [11] | [12] | [13] | [14] | [15] | [16] | [19] | [20] | [17] | [18]

O=C1NC(=O)[C@@]2(CCOc3ccc(F)cc32)N1
inactive: [1] | [2] | [3] | [4] | [5] | [6] | [10] | [12] | [13] | [14] | [15] | [20]

CN1CCC(=C2c3ccccc3CC(=O)c3sccc32)CC1
inactive: [1] | [2] | [3] | [4] | [5] | [6] | [10] | [12] | [13] | [14] | [15] | [20]

Nc1c2c(nc3ccccc13)CCCC2O (stereo not given)
inactive: [1] | [2] | [3] | [4] | [5] | [6] | [7] | [8] | [9] | [10] | [11] | [12] | [13] | [14] | [15] | [16] | [19] | [20] | [17] | [18]

Oc1ccc(C2CNCCc3c2cc(O)c(O)c3Cl)cc1 (stereo not given)
inactive: [1] | [2] | [3] | [4] | [5] | [6] | [10] | [12] | [13] | [14] | [15] | [16] | [19] | [20]

CC(=O)OCC(=O)[C@@]1(O)CC[C@H]2[C@@H]3CCC4=CC(=O)CC[C@]4(C)[C@H]3C(=O)C[C@@]21C
inactive: [1] | [2] | [3] | [4] | [5] | [6] | [10] | [12] | [13] | [14] | [20]

Brc1c(NC2=NCCN2)ccc2nccnc12
inactive: [1] | [2] | [3] | [4] | [5] | [6] | [7] | [8] | [9] | [10] | [11] | [12] | [14] | [15] | [19] | [20] | [17] | [18]
